# Results: PubChem BioAssay (EPA / NIEHS)
# Where “and” joins values, the source holds several entries; their conditions need not be identical. Equal values may be shown once. Inconclusive results are not listed. Some compounds were tested as several samples or in several runs, with calls that do not always agree. Calls of active or inactive are those of the source. The calls were made as follows: active = hit-call score of the fitted dose curve at least 0.9, where 1 is the maximum; inconclusive = response in the unintended direction; inactive = score below 0.9.
# Columns and labels:
# [1] = target: Estrogen receptor (Homo sapiens) + Estrogen receptor beta (Homo sapiens) (UniProt P03372+Q92731); assay: OT_ER_ERaERb_1440: Odyssey Thera (OT) 24-hour HEK293T Protein-Complementation Assay for Estrogen Receptor-alpha/-beta Homodimer (AID 2283356);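 also: heteromer of ER alpha and ER beta binding domains; hits raise reporter fluorescence and both agonists and antagonists give an increase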
# Chain of Estrogen receptor (Homo sapiens) + Estrogen receptor beta (Homo sapiens) (P03372 whole entry, looked up, the tested form may be a part): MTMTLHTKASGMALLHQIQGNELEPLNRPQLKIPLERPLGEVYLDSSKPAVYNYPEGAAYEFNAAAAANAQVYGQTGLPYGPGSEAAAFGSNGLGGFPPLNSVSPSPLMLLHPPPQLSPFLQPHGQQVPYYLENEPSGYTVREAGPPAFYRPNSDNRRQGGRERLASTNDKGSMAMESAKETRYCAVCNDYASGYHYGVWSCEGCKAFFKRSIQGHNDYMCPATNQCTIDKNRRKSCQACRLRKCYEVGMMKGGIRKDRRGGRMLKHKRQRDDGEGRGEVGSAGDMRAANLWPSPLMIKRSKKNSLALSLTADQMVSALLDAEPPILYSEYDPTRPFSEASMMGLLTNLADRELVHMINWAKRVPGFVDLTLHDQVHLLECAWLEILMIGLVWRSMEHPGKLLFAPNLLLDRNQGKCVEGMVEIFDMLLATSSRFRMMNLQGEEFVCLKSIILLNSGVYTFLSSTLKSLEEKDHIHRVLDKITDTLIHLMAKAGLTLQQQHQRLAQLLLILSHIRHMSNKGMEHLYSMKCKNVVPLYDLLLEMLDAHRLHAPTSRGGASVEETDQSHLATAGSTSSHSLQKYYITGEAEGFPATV
# Chain of Estrogen receptor (Homo sapiens) + Estrogen receptor beta (Homo sapiens) (Q92731 whole entry, looked up, the tested form may be a part): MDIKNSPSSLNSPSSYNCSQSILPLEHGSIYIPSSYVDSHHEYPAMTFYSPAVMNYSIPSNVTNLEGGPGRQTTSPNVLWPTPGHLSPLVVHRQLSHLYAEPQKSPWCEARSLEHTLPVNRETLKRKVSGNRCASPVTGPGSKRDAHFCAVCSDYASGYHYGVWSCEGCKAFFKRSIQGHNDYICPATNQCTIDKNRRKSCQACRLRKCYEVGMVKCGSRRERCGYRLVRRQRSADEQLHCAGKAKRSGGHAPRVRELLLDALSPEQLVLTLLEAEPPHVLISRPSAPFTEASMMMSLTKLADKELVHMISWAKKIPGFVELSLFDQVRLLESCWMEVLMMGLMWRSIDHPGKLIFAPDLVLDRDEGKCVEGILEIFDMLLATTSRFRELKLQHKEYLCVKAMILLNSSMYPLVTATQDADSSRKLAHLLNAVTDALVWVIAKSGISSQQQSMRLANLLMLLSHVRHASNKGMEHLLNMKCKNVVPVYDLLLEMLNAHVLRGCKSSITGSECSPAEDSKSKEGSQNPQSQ
# Procedure, shortened: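 Stable HEK293T PCA line, ERα LBD 310-547 + ERβ LBD 263-489 fused to reporter fragments; 24 h treatment; fluorescence read by laser scanning cytometry; positive fitting direction relative to DMSO.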
# [2] = target: Estrogen receptor beta (Homo sapiens) (UniProt Q92731); assay: OT_ER_ERbERb_0480: Odyssey Thera (OT) 8-hour HEK293T Protein-Complementation Assay for Estrogen Receptor-beta/-beta Homodimer (AID 2283357);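 also: active means signal gain over DMSO baseline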
# Chain of Estrogen receptor beta (Homo sapiens) (Q92731 whole entry, looked up, the tested form may be a part): as above
# Procedure, shortened: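 Readout: increase in mean fluorescence intensity (nucleus for agonists; nucleus plus cytoplasm for antagonists) relative to DMSO, from a reporter-fragment complementation of human ER-beta LBD homodimer in HEK293T cells dosed 8 hours.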
# [3] = target: Androgen Receptor/SRC-1 Co-activator, AR (gene 367) (UniProt P10275); assay: OT_AR_ARSRC1_0480: Odyssey Thera (OT) 8-hour HEK293T Protein-Complementation Assay for Androgen Receptor/SRC-1 Co-activator (AID 2283354);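 also: hits raise the complementation signal above DMSO so AC50 marks enhancers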
# Chain of Androgen Receptor/SRC-1 Co-activator, AR (gene 367) (P10275 whole entry, looked up, the tested form may be a part): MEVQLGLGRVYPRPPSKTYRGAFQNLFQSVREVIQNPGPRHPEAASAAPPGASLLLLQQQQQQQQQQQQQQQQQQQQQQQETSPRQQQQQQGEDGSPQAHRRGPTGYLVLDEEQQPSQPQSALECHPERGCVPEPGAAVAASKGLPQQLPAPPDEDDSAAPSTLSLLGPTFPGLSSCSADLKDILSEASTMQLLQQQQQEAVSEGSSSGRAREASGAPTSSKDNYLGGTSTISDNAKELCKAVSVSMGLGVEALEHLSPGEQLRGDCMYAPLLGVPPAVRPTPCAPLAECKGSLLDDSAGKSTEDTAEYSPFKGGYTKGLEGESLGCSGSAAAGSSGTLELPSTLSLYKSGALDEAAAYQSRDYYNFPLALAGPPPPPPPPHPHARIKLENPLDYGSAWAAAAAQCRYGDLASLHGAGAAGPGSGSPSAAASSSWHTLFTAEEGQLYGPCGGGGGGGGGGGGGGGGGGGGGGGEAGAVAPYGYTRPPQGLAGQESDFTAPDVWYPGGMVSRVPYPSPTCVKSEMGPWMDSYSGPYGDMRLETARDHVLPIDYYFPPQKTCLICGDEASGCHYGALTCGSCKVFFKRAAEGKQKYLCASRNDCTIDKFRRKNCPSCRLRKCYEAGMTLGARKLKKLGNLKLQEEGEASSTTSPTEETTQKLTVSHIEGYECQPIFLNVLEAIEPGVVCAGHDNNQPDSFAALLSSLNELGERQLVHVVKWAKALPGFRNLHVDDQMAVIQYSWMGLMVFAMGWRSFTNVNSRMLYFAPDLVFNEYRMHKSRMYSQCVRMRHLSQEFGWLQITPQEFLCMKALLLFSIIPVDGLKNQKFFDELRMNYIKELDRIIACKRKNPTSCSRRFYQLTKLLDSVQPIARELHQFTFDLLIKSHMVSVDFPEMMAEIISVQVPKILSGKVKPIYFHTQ
# Procedure, shortened: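 HEK293T cells stably expressing AR and SRC-1 fused to split Venus YFP fragments via (Gly4Ser)2 linkers were read 8 h after compound dosing. Complementation was imaged at 488 and 635nm, and nuclear/cytoplasmic fluorescence ratio (488nm) was taken over ≥400 cells; gain-of-signal versus DMSO.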
# [4] = target: rat Mineralocorticoid Receptor (MR), Nr3c2 (gene 25672) (UniProt P22199); assay: NVS_NR_rMR: NovaScreen (NVS) Nuclear Receptor Binding Assay for rat Mineralocorticoid Receptor (MR) (AID 2283355)
# Chain of rat Mineralocorticoid Receptor (MR), Nr3c2 (gene 25672) (P22199 whole entry, looked up): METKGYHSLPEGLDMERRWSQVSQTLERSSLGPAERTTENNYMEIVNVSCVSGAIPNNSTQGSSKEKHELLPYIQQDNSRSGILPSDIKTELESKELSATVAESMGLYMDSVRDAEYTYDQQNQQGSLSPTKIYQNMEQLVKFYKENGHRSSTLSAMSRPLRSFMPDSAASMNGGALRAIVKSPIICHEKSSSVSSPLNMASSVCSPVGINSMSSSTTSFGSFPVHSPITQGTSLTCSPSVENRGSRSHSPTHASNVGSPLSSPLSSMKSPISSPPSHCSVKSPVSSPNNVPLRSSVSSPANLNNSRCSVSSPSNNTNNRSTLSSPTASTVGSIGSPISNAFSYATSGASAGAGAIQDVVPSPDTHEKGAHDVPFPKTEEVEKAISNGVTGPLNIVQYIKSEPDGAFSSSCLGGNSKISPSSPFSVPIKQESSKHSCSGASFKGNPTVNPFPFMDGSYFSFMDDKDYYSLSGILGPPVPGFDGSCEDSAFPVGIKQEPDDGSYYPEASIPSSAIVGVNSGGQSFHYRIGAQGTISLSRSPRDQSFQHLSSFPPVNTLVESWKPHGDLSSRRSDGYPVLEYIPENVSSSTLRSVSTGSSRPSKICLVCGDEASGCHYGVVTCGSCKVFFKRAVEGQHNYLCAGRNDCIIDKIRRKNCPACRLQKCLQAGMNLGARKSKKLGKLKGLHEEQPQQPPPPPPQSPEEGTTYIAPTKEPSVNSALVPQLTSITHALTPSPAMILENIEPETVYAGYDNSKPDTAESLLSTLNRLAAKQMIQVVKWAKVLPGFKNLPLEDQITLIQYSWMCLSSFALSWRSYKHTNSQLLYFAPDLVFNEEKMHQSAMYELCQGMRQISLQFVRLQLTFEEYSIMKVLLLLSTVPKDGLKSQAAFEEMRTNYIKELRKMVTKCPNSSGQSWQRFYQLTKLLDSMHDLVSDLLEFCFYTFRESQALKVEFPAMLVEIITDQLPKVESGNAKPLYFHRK
# Procedure, shortened: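 Cell-free radioligand binding to MR in adrenalectomized rat brain supernatant, scintillation counted 24 h after dosing. Loss of signal versus DMSO baseline marks displacement. Primary screen in duplicate at 25 uM; actives retested as concentration series.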
# PGR (gene 5241) = PGR (gene 5241) (UniProt P06401); assay: NVS_NR_hPR: NovaScreen (NVS) Nuclear Receptor Binding Assay for human Progestron Receptor (PR) (AID 2283360);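 also: active means loss of bound radioligand signal versus DMSO baseline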
# Chain of PGR (gene 5241) (P06401 whole entry, looked up): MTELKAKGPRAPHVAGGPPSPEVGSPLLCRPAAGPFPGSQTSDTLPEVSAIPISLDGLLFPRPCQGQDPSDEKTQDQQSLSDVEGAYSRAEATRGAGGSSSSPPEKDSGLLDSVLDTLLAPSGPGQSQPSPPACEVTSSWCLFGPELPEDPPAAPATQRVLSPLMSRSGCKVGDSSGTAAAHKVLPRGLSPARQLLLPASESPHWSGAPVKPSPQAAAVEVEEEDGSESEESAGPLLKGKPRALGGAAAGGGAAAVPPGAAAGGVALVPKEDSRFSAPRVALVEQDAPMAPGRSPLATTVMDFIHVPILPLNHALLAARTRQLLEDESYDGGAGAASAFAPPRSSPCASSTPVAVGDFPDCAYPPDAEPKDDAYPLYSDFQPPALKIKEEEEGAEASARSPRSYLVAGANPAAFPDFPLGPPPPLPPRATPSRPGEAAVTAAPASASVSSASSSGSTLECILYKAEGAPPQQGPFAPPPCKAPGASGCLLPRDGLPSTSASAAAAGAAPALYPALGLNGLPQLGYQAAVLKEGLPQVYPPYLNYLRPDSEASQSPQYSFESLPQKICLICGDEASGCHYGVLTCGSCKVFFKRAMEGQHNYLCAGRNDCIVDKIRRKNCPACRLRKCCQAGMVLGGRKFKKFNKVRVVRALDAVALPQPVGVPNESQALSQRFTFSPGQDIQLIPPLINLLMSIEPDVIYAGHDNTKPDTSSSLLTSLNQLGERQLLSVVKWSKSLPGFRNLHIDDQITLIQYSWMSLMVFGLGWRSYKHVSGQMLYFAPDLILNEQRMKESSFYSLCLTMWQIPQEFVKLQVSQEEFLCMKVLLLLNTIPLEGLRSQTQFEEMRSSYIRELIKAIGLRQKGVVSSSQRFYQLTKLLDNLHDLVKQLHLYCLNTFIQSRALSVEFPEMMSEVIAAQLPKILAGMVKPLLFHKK
# Procedure, shortened: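 Radioligand competition binding on receptor extracted from T47D cells, read by scintillation counting 18 h after dosing. Loss of signal versus DMSO; primary screen in duplicate at 25 uM, actives followed in concentration series.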
# [5] = target: Androgen Receptor/SRC-1 Co-activator, AR (gene 367) (UniProt P10275); assay: OT_AR_ARSRC1_0960: Odyssey Thera (OT) 16-hour HEK293T Protein-Complementation Assay for Androgen Receptor/SRC-1 Co-activator (AID 2283353);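 also: actives raise the signal above DMSO so potency reflects increased AR and SRC-1 complex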
# Procedure, shortened: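 Split-Venus PCA, AR/SRC-1 fusions, stable HEK293T; 16 h compound exposure; imaged at 488 and 635 nm; N/C ratio (488 nm channel), min 400 cells/image; positive-direction fit, DMSO baseline.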
# [6] = target: Retinoic acid receptor alpha (Homo sapiens) (UniProt P10276); assay: NVS_NR_hRAR_Antagonist: NovaScreen (NVS) Nuclear Receptor Binding Assay for human Retinoic Acid Alpha Receptor Antagonism (RAR) (AID 2283358)
# Chain of Retinoic acid receptor alpha (Homo sapiens) (P10276 whole entry, looked up): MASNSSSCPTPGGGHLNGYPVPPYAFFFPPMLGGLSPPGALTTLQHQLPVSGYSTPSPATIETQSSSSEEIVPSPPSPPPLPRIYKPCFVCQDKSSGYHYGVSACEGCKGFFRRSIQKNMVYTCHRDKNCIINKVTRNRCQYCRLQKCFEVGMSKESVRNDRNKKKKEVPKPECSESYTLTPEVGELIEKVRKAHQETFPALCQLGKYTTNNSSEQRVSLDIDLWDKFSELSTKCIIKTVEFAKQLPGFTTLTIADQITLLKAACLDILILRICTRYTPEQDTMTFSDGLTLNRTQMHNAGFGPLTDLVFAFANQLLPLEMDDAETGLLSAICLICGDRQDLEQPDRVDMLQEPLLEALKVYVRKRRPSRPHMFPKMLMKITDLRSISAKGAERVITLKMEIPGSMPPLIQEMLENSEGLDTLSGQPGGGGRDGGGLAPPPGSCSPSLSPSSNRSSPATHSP
# Procedure, shortened: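 Cell-free TR-FRET binding assay on extracted receptor protein, run in antagonist mode; signal read 2 hours after chemical dosing. Loss of signal was fitted relative to DMSO baseline. Screened at 25 uM in duplicate, actives followed up in concentration series.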
# [7] = target: human Peroxisome Proliferator-activated Receptor alpha (PPARa), PPARA (gene 5465) (UniProt Q07869); assay: NVS_NR_hPPARa: NovaScreen (NVS) Nuclear Receptor Binding Assay for human Peroxisome Proliferator-activated Receptor alpha (PPARa) (AID 2283359);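 also: activity means loss of TR-FRET signal versus DMSO baseline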
# Chain of human Peroxisome Proliferator-activated Receptor alpha (PPARa), PPARA (gene 5465) (Q07869 whole entry, looked up): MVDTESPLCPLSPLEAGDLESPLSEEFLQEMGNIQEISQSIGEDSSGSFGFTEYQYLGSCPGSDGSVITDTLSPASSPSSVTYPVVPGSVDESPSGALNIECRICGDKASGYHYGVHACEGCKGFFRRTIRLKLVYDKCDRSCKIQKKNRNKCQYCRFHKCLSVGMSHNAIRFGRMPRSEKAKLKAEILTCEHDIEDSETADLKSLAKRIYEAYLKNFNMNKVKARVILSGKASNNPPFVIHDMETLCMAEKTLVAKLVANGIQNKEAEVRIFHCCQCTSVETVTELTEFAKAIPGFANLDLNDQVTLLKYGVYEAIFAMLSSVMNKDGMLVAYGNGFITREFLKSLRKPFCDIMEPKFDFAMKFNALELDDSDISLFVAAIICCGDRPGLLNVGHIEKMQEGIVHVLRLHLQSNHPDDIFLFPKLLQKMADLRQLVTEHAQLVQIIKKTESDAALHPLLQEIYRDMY
# Procedure, shortened: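 Cell-free binding assay with extracted human protein, read by TR-FRET 1 h after chemical dosing. Loss of signal relative to DMSO baseline indicates binding. Primary screen used duplicate single concentration (25 uM); actives followed up in concentration series.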
# [8] = target: Retinoic acid receptor alpha (Homo sapiens) (UniProt P10276); assay: NVS_NR_hRARa_Agonist: NovaScreen (NVS) Nuclear Receptor Binding Assay for human Retinoic Acid Alpha Receptor Agonism (RAR) (AID 2283361)
# Procedure, shortened: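 Cell-free TR-FRET binding read-out with extracted human RARα protein, read 2 h after compound addition. Gain of signal scored against DMSO baseline. Primary screen at a single 25 uM in duplicate; actives then retested in concentration series.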
# [9] = target: human Thyroid Receptor Alpha (TRa), THRA (gene 7067) (UniProt P10827); assay: NVS_NR_hTRa_Antagonist: NovaScreen (NVS) Nuclear Receptor Binding Assay for human Thyroid Receptor Alpha Antagonism (TRa) (AID 2283362);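 also: activity is loss of signal relative to DMSO baseline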
# Procedure, shortened: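 Extracted protein, cell-free; 1 h incubation after dosing; AlphaLISA chemiluminescence binding readout. DMSO = baseline/neg ctrl; signal loss = activity. Primary: duplicate, 25 uM; secondary: conc. series on actives.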
compound,measurement,setting,value
CN(C)CCO,outcome,[1],inactive
same,outcome,[2],inactive
CC(C)C(=O)OCC(C)(C)C(OC(=O)C(C)C)C(C)C (stereo not given),outcome,[1],inactive
same,outcome,[2],inactive
CO/C=C(/C(=O)OC)c1ccccc1COc1cccc(C(F)(F)F)n1,outcome,[1],inactive
same,outcome,[2],inactive
CCC(=O)O[C@H]1CC[C@H]2[C@@H]3CCC4=CC(=O)CC[C@]4(C)[C@H]3CC[C@]12C,AC50,[3],29.9 nM (active) [middle of 6 runs]
same,AC50,[4],0.517 µM (active)
same,AC50,[1],14.9 µM (active) and 12.4 µM (active) and 14.7 µM (active)
same,outcome,[1],inactive
same,AC50,[2],12.2 µM (active) and 4.06 µM (active) and 12.3 µM (active)
same,outcome,[2],inactive
same,AC50,PGR (gene 5241),1.04 µM (active)
CCCCCCOC(=O)c1ccccc1C(=O)OCCCCCC,outcome,[4],inactive
Cc1ccccc1CO[C@@H]1C[C@@]2(C(C)C)CC[C@]1(C)O2,AC50,[5],79.7 µM (active)
same,outcome,[3],inactive
same,outcome,[6],inactive
Oc1ccc(C(c2ccc(O)cc2)(C(F)(F)F)C(F)(F)F)cc1,AC50,[4],16.9 µM (active)
same,AC50,[7],19.2 µM (active) and 20.7 µM (active) and 19.7 µM (active)
same,AC50,PGR (gene 5241),1.32 µM (active)
CC#Cc1cc(C)nc(Nc2ccccc2)n1,outcome,[4],inactive
same,outcome,[1],inactive
same,outcome,[2],inactive
CCOC(=O)C(O)(c1ccc(Cl)cc1)c1ccc(Cl)cc1,AC50,[5],37 µM (active)
same,AC50,[3],66.7 µM (active)
same,outcome,[1],inactive
same,outcome,[2],inactive
N#Cc1ccc(N(CC(N)=O)CC(F)(F)F)cc1C(F)(F)F,outcome,[1],inactive
CC1=C2C[C@H]3[C@@H](CC=C4C[C@@H](O)CC[C@@]43C)[C@@H]2CC[C@]12O[C@@H]1C[C@H](C)CN[C@H]1[C@H]2C,outcome,[5],inactive
same,outcome,[3],inactive
same,outcome,[8],inactive
CN(C)c1nc(=O)n(C2CCCCC2)c(=O)n1C,outcome,[1],inactive
same,outcome,[2],inactive
CCCCCCCCCC[N+](C)(C)CCCCCCCCCC,outcome,[1],inactive
same,AC50,[7],861 nM (active)
O=S(=O)(O)C(F)(F)C(F)(F)C(F)(F)C(F)(F)C(F)(F)C(F)(F)F,outcome,[7],inactive
same,outcome,[9],inactive
COc1ccc(O)c(C(C)(C)C)c1,AC50,[1],53.1 µM (active)
same,AC50,[2],31.8 µM (active)
same,AC50,[9],19.3 µM (active)
CC(C)(c1ccccc1)c1ccc(O)cc1,AC50,[1],11.9 µM (active)
same,AC50,[2],1.8 µM (active) and 1.91 µM (active) and 2.14 µM (active)
same,AC50,PGR (gene 5241),13.9 µM (active)
C1CC2OC2CC1C1CO1 (stereo not given),outcome,[1],inactive
same,outcome,[2],inactive
Oc1ccc(Cl)cc1Cl,outcome,[1],inactive
same,AC50,[2],50 µM (active)
same,outcome,[6],inactive
same,outcome,PGR (gene 5241),inactive
same,outcome,[9],inactive
CCCN(CCC)N=O,outcome,[1],inactive
same,outcome,[2],inactive
same,outcome,[6],inactive
same,outcome,[7],inactive
O=C(O)C(F)(F)C(F)(F)C(F)(F)C(F)(F)C(F)(F)C(F)(F)C(F)(F)C(F)(F)F,outcome,[1],inactive
same,outcome,[2],inactive
same,outcome,[6],inactive
same,outcome,[7],inactive
COS(=O)(=O)OC,outcome,[8],inactive
ClC1=C(Cl)[C@]2(Cl)[C@@H]3[C@@H](Cl)[C@H]4O[C@H]4[C@@H]3C1(Cl)C2(Cl)Cl,AC50,[1],50 µM (active)
same,AC50,[2],13.8 µM (active)
Cc1cc(-c2ccc(N)c(C)c2)ccc1N,outcome,[6],inactive
ClC(Cl)=C(c1ccc(Cl)cc1)c1ccc(Cl)cc1,outcome,[7],inactive
same,outcome,[9],inactive
CCCCCCCCCc1ccc(O)cc1,AC50,[1],36.2 µM (active) and 36 µM (active) and 48.1 µM (active)
same,AC50,[2],12.7 µM (active) and 12.4 µM (active)
same,outcome,[8],inactive
same,outcome,[9],inactive
CC(C)(O)C(=O)Nc1ccc([N+](=O)[O-])c(C(F)(F)F)c1,outcome,[1],inactive
same,outcome,[2],inactive
same,outcome,[7],inactive
same,outcome,PGR (gene 5241),inactive
Nc1ccc(-c2ccc(N)cc2)cc1,outcome,[1],inactive
same,outcome,[2],inactive
O=C(O)C(F)(F)C(F)(F)C(F)(F)C(F)(F)C(F)(F)F,outcome,[1],inactive
same,outcome,[2],inactive
same,outcome,[7],inactive
O=NN(c1ccccc1)c1ccccc1,outcome,PGR (gene 5241),inactive
Clc1ccc(C(c2ccccc2Cl)C(Cl)(Cl)Cl)cc1 (stereo not given),AC50,[2],2.09 µM (active) and 3.59 µM (active) and 1.83 µM (active)
O=S(=O)(O)C(F)(F)C(F)(F)C(F)(F)C(F)(F)F,outcome,[1],inactive
same,outcome,[2],inactive
same,outcome,[7],inactive
Cc1ccccc1[N+](=O)[O-],outcome,[1],inactive
same,outcome,PGR (gene 5241),inactive
OCC(O)CO,outcome,[1],inactive
same,outcome,[2],inactive
same,outcome,[7],inactive
ClC1=C(Cl)[C@]2(Cl)[C@@H]3[C@@H]4C[C@@H]([C@H]5O[C@@H]45)[C@@H]3[C@@]1(Cl)C2(Cl)Cl,outcome,[8],inactive
Cc1ccc(O)c(C)c1,outcome,[1],inactive
same,outcome,[2],inactive
same,outcome,[7],inactive
same,outcome,PGR (gene 5241),inactive
Cc1ccccc1O,outcome,[2],inactive
CCC(C)(CC)c1cc(NC(=O)c2c(OC)cccc2OC)on1,outcome,[2],inactive
Cc1cc(O)ccc1Cl,AC50,[1],43.7 µM (active)
same,AC50,[2],47 µM (active)
Cc1cc2c3c(c1)C(c1ccccc1)=N[C@@H](NC(=O)c1ccncc1)C(=O)N3CC2,outcome,[1],inactive
same,outcome,[7],inactive
Oc1c(Cl)c(Cl)c(Cl)c(Cl)c1Cl,outcome,[7],inactive
same,outcome,PGR (gene 5241),inactive
